From PubChem BioAssay
The source made the active and inactive calls. Unless noted, how the calls were made is not given here.

Columns and labels:
[1] = resazurin metabolic signal in HepG2 cells – cell-based, resazurin fluorescence, 24 h, PK04 Diversity Set, profiling panel (AID 1172); conditions: HepG2 viability, higher = more signal
[2] = budding yeast growth changes without added modifier – OD600, strain BY4716, 24 h, basal condition, primary screen (AID 1173); conditions: S. cerevisiae BY4716 growth, OD600, 24 h; higher = more signal, called active from +8 up or from −8 down
[3] = viability profiling in MM1S myeloma cells – cell-based, resazurin fluorescence, basal, 24 h, PK04 Diversity Set, profiling panel (AID 1174); conditions: higher = more signal, called active from +8 up or from −8 down;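 further: MM1S multiple myeloma cell line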
[4] = target: Dihydroorotate dehydrogenase (quinone), mitochondrial (Plasmodium falciparum (isolate 3D7)) (UniProt Q08210); test: inhibition of P. falciparum DHODH – biochemical, C-terminal His tag, absorbance 600 nm, primary screen (AID 1175); conditions: PfDHODH enzyme, DCIP absorbance 600 nm; higher = more signal, called active from +8 up or from −8 down;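 further: recombinant parasite enzyme with a five histidine tag at its C terminus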
[5] = inhibition of PAO1 biofilm formation – strain PAO1, LB-PBS medium, absorbance 600 nm, primary screen (AID 1176); conditions: P. aeruginosa PAO1 growth/biofilm, A600, 12 h; higher = more signal
[6] = growth modulation of vineyard yeast isolate – strain RM11-1a, OD600, basal, 24 h, primary screen (AID 1177);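 further: cultures grown under basal conditions with no added stressor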; conditions: S. cerevisiae RM11-1a growth, OD600, 24 h; higher = more signal, called active from +8 up or from −8 down
[7] = growth of efflux-deficient E. coli DRC39 – strain DRC39, OD650, 24 h, E. coli filamentation inducers, primary screen (AID 1178);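 further: growth measured as culture turbidity by optical density at 650 nm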; conditions: E. coli DRC39 acrAB, higher = more signal, called active from +8 up or from −8 down
[8] = growth of efflux-deficient E. coli DRC39 – strain DRC39, OD650, 48 h, E. coli filamentation inducers, primary screen (AID 1179);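 further: screen aims at cell division blockers that make cells filament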; conditions: E. coli DRC39 delta-acrAB growth, higher = more signal, called active from +8 up or from −8 down
[9] = viability profiling in RPMI8226 myeloma cells – cell-based, resazurin fluorescence, basal, 24 h, PK04 Diversity Set, profiling panel (AID 1180); conditions: higher = more signal;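 further: RPMI8826 multiple myeloma cell line at 5000 cells per well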
[10] = target: E3 ubiquitin-protein ligase XIAP (Homo sapiens) (UniProt P98170); test: small molecules binding XIAP protein – biophysical, small-molecule microarray, fluorescence 635 nm, primary screen (AID 1181); conditions: higher = more signal;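 further: score merges 667 nm emission and signal to noise over triplicate slides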
[11] = tested on: XIP peptide (Xip251-270) binding; test: XIP fragment 251-270 binding compounds – biochemical, small-molecule microarray, fluorescence 635/667 nm, 0.1 µg/mL protein, primary screen (AID 1182); conditions: fluorescent protein binding, 635 nm, higher = more signal, called active from +8 up or from −8 down
[12] = tested on: XIP peptide (Xip251-270); test: compounds binding XIP fragment 251-270 – biochemical, small-molecule microarray, fluorescence 635/667 nm, 0.5 µg/mL protein, primary screen (AID 1183); conditions: fluorescence 635 nm, higher = more signal
[13] = blood-stage malaria parasite viability loss – strain 3D7, DAPI fluorescence, 100 nL, primary screen (AID 1184);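 further: parasites grown inside human red blood cells in medium with human serum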; conditions: P. falciparum 3D7 growth, 3 d, higher = more signal
[14] = target: Homeobox protein Hox-A13 (Mus musculus) (UniProt Q62424); test: disruptors of Hoxa13 oligonucleotide interaction – biochemical, fluorescence polarization, labeled oligonucleotide, primary screen (AID 1185); conditions: Hoxa13:DNA binding, 15 min, higher = more signal, called active from +8 up or from −8 down
[15] = blockers of DNA damage checkpoint Chk1 activation – imaging, HeLa, hydroxyurea, phospho-Chk1 antibody, percent positive cells, primary screen (AID 1186); conditions: hydroxyurea-induced phospho-Chk1 immunofluorescence imaging, higher = more signal
[16] = blockers of DNA damage checkpoint Chk1 activation – imaging, HeLa, hydroxyurea, phospho-Chk1 nuclear intensity, primary screen (AID 1187); conditions: hydroxyurea-induced phospho-Chk1 immunofluorescence imaging, higher = more signal

Dihydroorotate dehydrogenase (quinone), mitochondrial (Plasmodium falciparum (isolate 3D7)), sequence (Q08210 whole entry, looked up): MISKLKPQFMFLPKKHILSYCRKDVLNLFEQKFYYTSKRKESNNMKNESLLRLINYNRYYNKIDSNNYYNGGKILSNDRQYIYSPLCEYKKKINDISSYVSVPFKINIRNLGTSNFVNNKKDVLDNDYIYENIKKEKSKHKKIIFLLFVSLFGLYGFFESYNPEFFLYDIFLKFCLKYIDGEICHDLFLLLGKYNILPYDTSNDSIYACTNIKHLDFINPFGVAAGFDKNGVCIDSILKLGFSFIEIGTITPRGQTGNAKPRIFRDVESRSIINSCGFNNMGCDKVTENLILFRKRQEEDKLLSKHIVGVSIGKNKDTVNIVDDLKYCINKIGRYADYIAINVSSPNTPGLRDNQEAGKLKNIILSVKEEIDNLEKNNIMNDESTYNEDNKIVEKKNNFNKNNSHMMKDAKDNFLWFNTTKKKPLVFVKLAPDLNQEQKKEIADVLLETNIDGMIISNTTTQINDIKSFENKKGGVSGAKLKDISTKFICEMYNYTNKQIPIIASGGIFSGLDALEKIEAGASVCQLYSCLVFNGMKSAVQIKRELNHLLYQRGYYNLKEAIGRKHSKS
Homeobox protein Hox-A13 (Mus musculus), sequence (Q62424 whole entry, looked up): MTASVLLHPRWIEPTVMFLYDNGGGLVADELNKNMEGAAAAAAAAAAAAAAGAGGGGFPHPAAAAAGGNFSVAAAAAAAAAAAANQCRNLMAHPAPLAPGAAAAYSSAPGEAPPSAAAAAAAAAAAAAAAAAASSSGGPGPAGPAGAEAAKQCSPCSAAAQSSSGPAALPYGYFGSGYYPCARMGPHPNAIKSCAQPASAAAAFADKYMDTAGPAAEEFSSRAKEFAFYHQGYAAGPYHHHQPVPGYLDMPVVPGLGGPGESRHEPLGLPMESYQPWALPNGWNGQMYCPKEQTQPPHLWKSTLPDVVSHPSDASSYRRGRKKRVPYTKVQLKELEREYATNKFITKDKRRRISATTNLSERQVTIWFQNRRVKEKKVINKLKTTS
E3 ubiquitin-protein ligase XIAP (Homo sapiens), sequence (P98170 whole entry, looked up, the tested form may be a part): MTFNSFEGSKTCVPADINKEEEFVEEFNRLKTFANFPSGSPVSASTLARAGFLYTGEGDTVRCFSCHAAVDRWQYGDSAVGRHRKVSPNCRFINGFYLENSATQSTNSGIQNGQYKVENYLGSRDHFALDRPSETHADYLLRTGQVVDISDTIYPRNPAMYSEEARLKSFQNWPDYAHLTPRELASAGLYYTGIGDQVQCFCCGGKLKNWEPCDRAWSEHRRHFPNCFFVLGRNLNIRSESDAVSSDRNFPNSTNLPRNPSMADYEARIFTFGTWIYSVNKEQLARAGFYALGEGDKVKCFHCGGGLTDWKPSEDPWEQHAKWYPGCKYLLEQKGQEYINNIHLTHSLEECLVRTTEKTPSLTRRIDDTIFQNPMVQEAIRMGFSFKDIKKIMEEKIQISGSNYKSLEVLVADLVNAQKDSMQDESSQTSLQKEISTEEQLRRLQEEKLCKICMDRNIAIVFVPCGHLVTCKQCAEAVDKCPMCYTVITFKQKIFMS

Structure (SMILES) | z-score [1] | z-score [2] | z-score [3] | composite z-score [4] | z-score [5] | z-score [6] | z-score [7] | z-score [8] | z-score [9] | composite z-score [10] | composite z-score [11] | composite z-score [12] | z-score [13] | z-score [14] | z-score [15] | z-score [16]
COC(=O)[C@@]1(Cc2ccc(F)cc2)[C@H]2c3cc(C(=O)N(C)C)n(Cc4ccccc4)c3C[C@H]2CN1C(=O)c1ccccc1 | -1.49 | 1.98 (inactive) | -0.946 (inactive) | 0.151 (inactive) | 0.976 (inactive) | 1.61 (inactive) | -0.342 (inactive) | 0.232 (inactive) | -2.86 | -0.2 | 0.578 (inactive) | 0.766 | -1.41 | -3.11 (inactive) | 1.33 (inactive) | 1.2 (inactive)
COCCOC(=O)N1C(=O)[C@@]2(c3ccccc31)[C@H](c1ccccc1OCCO)N1[C@H](c3ccccc3)[C@H](c3ccccc3)OC(=O)[C@H]1[C@@H]2C(=O)N1CCN(c2ncccn2)CC1 | -0.0332 | 2.64 (inactive) | -1.39 (inactive) | -0.539 (inactive) | 3.61 (inactive) | 3.08 (inactive) | -0.233 (inactive) | 0.176 (inactive) | -0.862 | -0.16 | 1.04 (inactive) | 0.799 | -2.2 | -1.99 (inactive) | 0.0172 (inactive) | 0.0629 (inactive)
O=C(c1ccccc1)N1Cc2ccccc2C[C@@]2(COC(c3ccc(OCCCO)cc3)=N2)C1=O | 1.05 | -0.264 (inactive) | 0.26 (inactive) | 0.574 (inactive) | 0.248 (inactive) | 2.02 (inactive) | -0.0674 (inactive) | -0.564 (inactive) | 0.263 | -0.231 | 1.45 (inactive) | 0.751 | -2.26 | -4.77 (inactive) | -0.221 (inactive) | 0.159 (inactive)
COC(=O)[C@@]1(Cc2ccc(OC)cc2)[C@@H]2C(=CC(=O)[C@H]2CC(=O)C(=O)N2CCCC2)CN1C(=O)c1ccccc1 | 1.82 | 1.1 (inactive) | -0.846 (inactive) | 1.7 (inactive) | -0.374 (inactive) | 0.423 (inactive) | -0.0187 (inactive) | 0.798 (inactive) | -0.663 | -0.0118 | -0.406 (inactive) | 0.161 | -0.918 | -2.39 (inactive) | -0.0101 (inactive) | -0.277 (inactive)
COCCOC(=O)N1C(=O)[C@@]2(c3cc(C#CCC(C(=O)OC)C(=O)OC)ccc31)[C@H](C(=O)Nc1nc3ccccc3s1)[C@H]1C(=O)O[C@H](c3ccccc3)[C@H](c3ccccc3)N1[C@@H]2c1ccccc1OCCO | -0.397 | 1.3 (inactive) | -1.38 (inactive) | -0.715 (inactive) | 2.96 (inactive) | 2.8 (inactive) | 0.0871 (inactive) | 0.642 (inactive) | -0.39 | 0.109 | 1.95 (inactive) | 0.813 | -1.8 | 3.19 (inactive) | 0.0747 (inactive) | 0.233 (inactive)
COC(=O)[C@@]1(Cc2ccccc2)[C@H]2c3cc(C(=O)N(C)C)n(Cc4ccsc4Br)c3C[C@H]2CN1C(=O)c1ccccc1 | -1.77 | 1.92 (inactive) | -1.74 (inactive) | 0.486 (inactive) | 0.467 (inactive) | 1.24 (inactive) | 0.156 (inactive) | 0.0523 (inactive) | -3.12 | 0.0496 | 0.274 (inactive) | 0.116 | -1.51 | -4.23 (inactive) | 0.567 (inactive) | 0.0591 (inactive)
O=C1OCCC/C=C\[C@H]2OC34C=CCN(Cc5ccccc5)C(=O)[C@H]3N(CCCO)C(=O)[C@@H]4C12 (stereo partly drawn) | -0.203 | 1.29 (inactive) | 0.794 (inactive) | 0.905 (inactive) | -1.16 (inactive) | 1.29 (inactive) | 0.625 (inactive) | 0.59 (inactive) | 1.35 | -0.0876 | 0.0652 (inactive) | -0.616 | -0.125 | -4.98 (inactive) | -0.58 (inactive) | -0.324 (inactive)
COCCOC(=O)N1C(=O)[C@@]2(c3cc(C#CCNC(N)=O)ccc31)[C@H](C(=O)Nc1nc3ccccc3s1)[C@H]1C(=O)O[C@H](c3ccccc3)[C@H](c3ccccc3)N1[C@@H]2c1ccc(OCCO)cc1 | 0.382 | 1.83 (inactive) | 0.114 (inactive) | -0.716 (inactive) | 2.41 (inactive) | 1.41 (inactive) | -0.27 (inactive) | -0.463 (inactive) | -0.397 | 0.0402 | 0.113 (inactive) | -0.221 | 0.764 | 0.886 (inactive) | -0.0719 (inactive) | -0.0419 (inactive)
NC(=O)NCC#Cc1ccc2c(c1)[C@]1(C(=O)N2)[C@H](c2ccccc2OCCO)N2[C@H](c3ccccc3)[C@H](c3ccccc3)OC(=O)[C@H]2[C@@H]1C(=O)Nc1nc2ccccc2s1 | 0.851 | 1.21 (inactive) | 0.528 (inactive) | -1.12 (inactive) | 2.29 (inactive) | 2.16 (inactive) | 0.525 (inactive) | 0.24 (inactive) | 0.744 | -0.102 | 0.213 (inactive) | 0.324 | -1.89 | 1.61 (inactive) | 0.164 (inactive) | 0.212 (inactive)
CCC[C@@H]1C[C@@]1(CCC)[C@@H](NS(=O)(=O)c1cccc2cccnc12)c1ccc(Cl)cc1 | -0.0373 | 1.43 (inactive) | -0.151 (inactive) | 0.283 (inactive) | 0.908 (inactive) | 1.24 (inactive) | -0.251 (inactive) | -0.0357 (inactive) | -0.0909 | 0.0999 | 0.0535 (inactive) | -0.271 | -0.586 | -0.392 (inactive) | 0.555 (inactive) | 0.618 (inactive)
COc1cc2c(cc1OC)CN(C(=O)[C@@H]1[C@H]3C(=O)O[C@H](c4ccccc4)[C@H](c4ccccc4)N3[C@H](c3ccc(O)cc3)[C@@]13C(=O)Nc1ccccc13)CC2 | -0.313 | -0.128 (inactive) | 0.118 (inactive) | -0.228 (inactive) | 0.614 (inactive) | 0.028 (inactive) | 1.07 (inactive) | -0.4 (inactive) | 0.109 | -0.201 | 0.0997 (inactive) | 0.686 | -1.42 | -2.32 (inactive) | -0.478 (inactive) | -0.728 (inactive)
CCCC[C@@H]1C[C@H]1[C@@H](NC(=O)c1ccco1)c1ccc(-c2ccccc2)cc1 | -0.9 | 1.22 (inactive) | -1.52 (inactive) | -3.3 (inactive) | 2.16 (inactive) | 0.505 (inactive) | -1.05 (inactive) | -1.2 (inactive) | -1.29 | 0.773 | -0.781 (inactive) | -0.321 | -0.937 | 0.141 (inactive) | 0.353 (inactive) | 0.0955 (inactive)
O[C@@H](Cc1ccccc1)[C@H]1C2C=CCCC=C2CN1Cc1cccc(Cl)c1 (stereo partly drawn) | 0.318 | -4.3 (inactive) | -0.686 (inactive) | -0.255 (inactive) | 1.27 (inactive) | -0.068 (inactive) | 0.779 (inactive) | 0.73 (inactive) | -0.0704 | -0.365 | 0.164 (inactive) | 0.421 | 0.461 | -7.63 (inactive) | 0.415 (inactive) | 0.0708 (inactive)
O=C(NCCN1CCOCC1)[C@@H]1c2ccccc2C(=O)N(C2CCCCC2)[C@H]1c1ccc(CO)cc1 | -0.0383 | 0.211 (inactive) | 0.528 (inactive) | -0.146 (inactive) | -0.177 (inactive) | 0.0492 (inactive) | -0.424 (inactive) | -0.783 (inactive) | 0.872 | -0.165 | -0.403 (inactive) | 0.0759 | -1.23 | -4.02 (inactive) | -0.389 (inactive) | -0.611 (inactive)
[N-]=[N+]=NCc1ccccc1C[C@]1(C(N)=O)COC(c2ccc(OCCCO)cc2)=N1 | 0.252 | -1.66 (inactive) | 0.424 (inactive) | -0.0854 (inactive) | 0.466 (inactive) | -1.37 (inactive) | 1.23 (inactive) | 1.87 (inactive) | 0.399 | 0.144 | 0.154 (inactive) | 0.817 | -0.486 | -4.67 (inactive) | -0.913 (inactive) | -0.959 (inactive)
CCC(CC)C(O)C1C=CC2C(=O)NC(=O)C2N1Nc1ccccn1 (stereo not drawn) | -1.34 | 0.341 (inactive) | -1.76 (inactive) | -0.629 (inactive) | 0.503 (inactive) | 0.469 (inactive) | -0.485 (inactive) | 0.333 (inactive) | -1.11 | 0.162 | -0.471 (inactive) | 0.579 | -0.3 | -0.375 (inactive) | 0.933 (inactive) | 0.481 (inactive)
COc1ccccc1CN1C(=O)c2ccccc2[C@@H](C(=O)NC2CC2)[C@@H]1c1ccc(CO)cc1 | 0.103 | -0.561 (inactive) | 0.84 (inactive) | -0.245 (inactive) | -0.342 (inactive) | 0.184 (inactive) | 0.421 (inactive) | 0.119 (inactive) | 0.407 | -0.0085 | 0.98 (inactive) | 0.835 | -1.79 | -2.46 (inactive) | 0.0151 (inactive) | 0.351 (inactive)
COC(=O)[C@@]1(Cc2ccc(OC)cc2)[C@H]2c3cc(C(=O)N(C)C)n(C)c3C[C@H]2CN1C(=O)c1ccccc1 | -0.105 | 1.3 (inactive) | -2.26 (inactive) | -0.342 (inactive) | 0.976 (inactive) | 0.241 (inactive) | -0.372 (inactive) | -1.28 (inactive) | -2.45 | 0.0279 | -0.0515 (inactive) | 0.764 | -1.4 | -3.49 (inactive) | -0.0095 (inactive) | 0.0799 (inactive)
